Bioassay records as filed in PubChem.
In the library only some 1.1% were active in any assay of this set; here they are far more common.
uPA generation = inhibitors of cell surface uPA generation. cell surface uPA generation assay, qHTS. Potency, µM (highest dose often 38.3 µM), for the others: top-dose activity change, negative = inhibition, actives largely listed as inhibitors. 330,000 tested, 0.31% active; active = well fitted inhibition curve with a large enough effect; inconclusive = small, poorly fitted or top-dose-only effect; inactive = no such curve, though single readings can be large or run the other way; tested in mouse RAW 264.7 cells; note: potency is the fitted concentration of half-maximal effect; % is set by controls: 0 for no effect and ±100 for the full control effect; nearly all actives have a fitted effect of over 55% in size
MBNL1 CUG block = blocks human MBNL1 binding to CUG repeat RNA; Q9NR56; TR-FRET MBNL1-His/biotin-(CUG)12 binding, 665/545 ratio; Potency, µM (series often up to 57.5 µM), for the others: at the highest dose activity change, negative = inhibition, actives largely listed as inhibitors; 280,000 tested, 0.036% active; active = well fitted inhibition curve with a large enough effect in the signal ratio, with a control signal flat, not every such curve was filed as active; inconclusive = small, poorly fitted or top-dose-only effect, or effect the other way, or a change in a side signal; inactive = no such curve, though single readings can be large or run the other way; the % refers to the signal ratio; note: potency is the fitted concentration of half-maximal effect; % is set by controls: 0 for no effect and ±100 for the full control effect
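Inhibition of protein-RNA binding appears as loss of TR-FRET between terbium anti-His antibody on MBNL1-His and streptavidin-XL665 on biotin-(CUG)12. Activity is normalized to buffer-only and uninhibited-complex controls.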
Six1-Eya2 inh = inhibitors of human Six1/Eya2 interaction. AlphaScreen GST-Six1/His-Eya2 binding, biochemical; hits give low values. 360,000 tested, 0.56% active. Q15475+O00167. activity change, % (test concentration not listed). AID 651725; note: % is set by controls: 0 for no effect and ±100 for the full control effect
Target sequence (O00167 whole entry, looked up): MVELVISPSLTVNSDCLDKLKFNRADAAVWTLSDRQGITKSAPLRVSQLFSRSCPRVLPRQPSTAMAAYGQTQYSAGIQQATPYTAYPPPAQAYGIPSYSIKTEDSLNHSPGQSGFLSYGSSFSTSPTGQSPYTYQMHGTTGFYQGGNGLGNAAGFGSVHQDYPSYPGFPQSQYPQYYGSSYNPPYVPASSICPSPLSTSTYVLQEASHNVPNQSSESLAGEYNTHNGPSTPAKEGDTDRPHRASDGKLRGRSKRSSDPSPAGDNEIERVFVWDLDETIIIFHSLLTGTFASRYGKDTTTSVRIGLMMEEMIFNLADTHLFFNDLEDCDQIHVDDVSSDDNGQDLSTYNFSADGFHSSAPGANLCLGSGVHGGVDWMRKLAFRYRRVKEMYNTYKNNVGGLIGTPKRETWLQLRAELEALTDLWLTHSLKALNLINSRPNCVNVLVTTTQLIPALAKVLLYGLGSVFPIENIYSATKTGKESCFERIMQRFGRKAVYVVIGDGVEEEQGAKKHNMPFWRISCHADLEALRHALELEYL
Target sequence (Q15475 whole entry, looked up): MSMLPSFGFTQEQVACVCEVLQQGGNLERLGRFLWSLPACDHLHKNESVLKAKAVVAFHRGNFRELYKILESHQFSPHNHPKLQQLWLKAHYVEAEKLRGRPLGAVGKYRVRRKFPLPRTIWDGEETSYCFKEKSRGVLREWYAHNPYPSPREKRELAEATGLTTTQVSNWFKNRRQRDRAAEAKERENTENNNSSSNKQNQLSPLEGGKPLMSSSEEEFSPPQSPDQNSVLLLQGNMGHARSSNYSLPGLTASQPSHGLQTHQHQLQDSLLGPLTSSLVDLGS
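Compounds are tested against tagged Six1 and Eya2 proteins bridged by glutathione donor and nickel acceptor beads; after a one-hour incubation at 37 °C without light, AlphaScreen emission is recorded.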
CtBP-E1A blk = blocks the CtBP interaction with E1A; activity change, % (no concentration beside the values); AID 651724; 340,000 tested, 0.49% active; AlphaScreen GST-E1A/His-CtBP binding, 1536-well; hits give low values; note: % is set by controls: 0 for no effect and ±100 for the full control effect
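Homogeneous bead-based format: GST-tagged E1A captured on glutathione donor beads, His-tagged CtBP on nickel acceptor beads; compounds precede bead addition by 2 h at 37 °C.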
Mito fusion act = blocks mitochondrial division or promotes mitochondrial fusion. Potency, µM (series often up to 46.1 µM), inactives show top-dose growth rescue (activation), most hits filed as activators. 320,000 tested, 0.23% active. S. cerevisiae fusion-defective mutant growth rescue, CellTiterGlo 48 h; active = well fitted activation curve with a large enough effect; inconclusive = small, poorly fitted or top-dose-only effect; inactive = no such curve, though single readings can be large or run the other way; note: potency is the fitted concentration of half-maximal effect; % of control where 0% means no effect; nearly all actives have a fitted effect of over 45% in size
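S. cerevisiae fusion-defective temperature-sensitive mutants (e.g. fzo1-1, mgm1-5) grown 48 h at 37C in YPEG (ethanol/glycerol non-fermentable) medium with 23 nl compound per well; growth rescue read as CellTiterGlo luminescence.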
Numbers without * were called inactive; ? = inconclusive; . = no result shown; ! = not confirmed by another sample; [ ] = dose if it differs, or a comment. Cut-off read from the data, not from the text of the source, unless noted: active = activity change below about -65%; inconclusive = mostly about -30% to -63%; inactive = weaker than that.

SMILES	uPA generation	MBNL1 CUG block	Six1-Eya2 inh	CtBP-E1A blk	Mito fusion act
COc1ccc([C@H]2N[C@]3(CCCN(CC4CCCCC4)C3=O)[C@H]3C(=O)N(Cc4ccccc4)C(=O)[C@@H]23)cc1	.	.	-7	-12	.
c1ccc(-c2cn(C[C@H]3CC[C@@H]([C@@H]4CC[C@H](Cn5cc(-c6ccccn6)nn5)O4)O3)nn2)nc1	-4%	-7%	-87*	-81*	-2%
COc1ccc(Br)cc1C(=O)Nc1cccc(NC(=O)c2ccco2)c1	-4%	4%	-16	-8	?
N=C(N)SCc1nc2ccccc2c(=O)n1-c1ccccc1	-1%	3%	-82*!	-83*!	0%
COc1ccc(N2C[C@H](CSC)[C@@H](CC(=O)Nc3ccccc3)C2=O)cc1	.	.	-2	0	.
CN(C)c1ccc(N=Nc2ccccc2C(=O)OCC(=O)N(C)c2ccccc2)cc1	-22%	?	-67*	-66*	21%
CC(=O)N/N=C/c1cc(C(C)(C)C)cc(/C=N/NC(C)=O)c1O	-6%	27%	-76*	-88*	2%
O=C(NCC1CCCO1)C(c1cccs1)N(Cc1cccs1)C(=O)c1ccc(-c2ccccc2)[nH]1 (stereo not given)	-8%	.	-16	2	16µM*
COc1ccc(N2CCN(Cc3cc4c(cc3O)CCC4)CC2)cc1	-5%	-13%	?	-65*	15%
NC(=S)N/N=C/c1ccccc1OC(=O)/C=C/c1ccccc1	?	14%	?	-93*	-6%
COc1ccc(/C=C2\CCC/C(=C\C=N\N(C)C)C2=O)cc1	11µM*	.	-3	.	18%
CCCNC(=O)C1(C)CCN(C(=O)c2cc(C(C)(C)C)nn2C)C1 (stereo not given)	.	.	4	29	.
CC(C)(C)OC(=O)N1CCCC(C(=O)Nc2ccc(C(=O)NC3CC3)cc2)C1 (stereo not given)	4%	.	5	4	.
COc1ccccc1S(=O)(=O)N(C)C[C@@H]1OCc2cnnn2CCCC(=O)N([C@@H](C)CO)C[C@@H]1C	.	.	7	-27	.
COc1cccc(/C=N/NC(=O)C(=O)N2CCCC2)c1O	-27%	?	-89*	10	-2%
Cc1cc2c(s1)c(C=O)c(C(=O)NCc1ccccc1F)n2C	.	.	.	.	0%
Cc1cnc(NC(=O)CCc2ccccc2)s1	10µM*	2%	5	.	-15%
CCOc1ccc(/C=N/Nc2cc(N3CCOCC3)ncn2)c(O)c1	.	.	-71*	?	.
CN(C)c1ccc(NC(=S)c2ccccn2)cc1	-8%	?	-88*	-74*	-11%
Nc1c(S(=O)(=O)c2cccs2)c2nc3ccccc3nc2n1/N=C/c1cccc(O)c1	-8%	16%	-87*	-92*	13%
CCCCCCCCCCCCCCCCCC(=O)OC(CC(=O)O)C[N+](C)(C)C (stereo not given)	.	.	.	.	-34%
O=C(Nc1ccc(Cl)c(Cl)c1)c1ccccc1	-21%	.	13	6	?
O=C(N/N=C/C=C\c1ccco1)c1ccccn1	-7%	23%	-88*	10	-6%
C[C@@H]1CN([C@H](C)CO)C(=O)CCCn2cc(nn2)CO[C@H]1CN(C)C(=O)Nc1ccc2c(c1)OCO2	.	.	2	3	.
COCCN1C(=S)N[C@@H](c2ccccc2)C(C(=O)OC)=C1C	.	7%	.	.	-1%
SMILES	uPA generation	MBNL1 CUG block	Six1-Eya2 inh	CtBP-E1A blk	Mito fusion act
CCOc1ccc(N(CC(=O)Nc2ccccc2OCC)S(=O)(=O)c2c(C)noc2C)cc1	1.3µM*	3%	1	.	1%
CCN(CC)c1ccc(/C=N/N2CCN(c3ccccc3OC)CC2)cc1	-34%	5%	-67*	-21	1%
CN(C)C1=NC[C@H](Cc2ccccc2)N1CCCC1CCCC1	4µM*	.	10	-17	0%
C#CC(N)CCC(=O)O (stereo not given)	.	.	.	.	-4%
COc1ccc(O)cc1	6.3µM*	.	1	4	.
O=C(NN=Cc1c(O)ccc2ccccc12)C1CC1	-13%	.	?	-69*	.
Cc1ccc(C(=O)NNc2ncnc3c2cnn3C)cc1	-1%	.	3	8	5%
O=C(/C=C/c1ccccc1)Nc1cccc(C(=O)NC2CC2)c1	13µM*	.	8	11	.
COc1ccccc1CNC(=O)C1(C)CCN1C(=O)Cc1ccc(-c2ccccc2)cc1 (stereo not given)	.	.	2	-15	.
COc1ccc2o/c(=N/NC(=O)c3cccs3)c(C(N)=O)cc2c1	-2%	?	?	-83*	18%
CCc1ccccc1CC1CN(Cc2ccccc2)Cc2ccccc2N1c1ccc(OC)cc1 (stereo not given)	.	.	-9	-12	.
CN1Cc2sccc2C(c2ccc(O)c(O)c2)C1 (stereo not given)	.	.	.	.	-7%
CN1CCN(C(=O)C[C@H]2CC[C@H]3[C@@H](COC[C@@H](O)CN3C(=O)C3CCCC3)O2)CC1	.	.	9	-22	.
CCc1ccc(Nc2cnn(-c3nc4ccccc4s3)c(=O)c2Cl)cc1	-8%	.	-9	2	11µM*
CCN(CC)CCCN(c1ccccc1)C1Cc2ccccc2C1	.	.	.	.	-39%
COC1=C(Nc2ccccc2OC)C(=O)c2ccccc2C1=O	4%	?	?	?	-7%
O=c1oc2ccccc2nc1/C=C(\O)c1ccccc1	2.2µM*	-2%	-3	.	-3%
O=C(Nc1cccs1)Nc1nnc([C@@H]2C[C@H](O)[C@@H](CO)O2)s1	.	.	-6	-4	.
CC(C)(C)Cc1c(-c2ccc(C#N)cc2)nc2ccc(Cl)cn12	.	.	5	0	.
CCCCCCN1CCN(C2CN(Cc3cn(Cc4cccc(C(F)(F)F)c4)nn3)S(=O)(=O)C2)CC1 (stereo not given)	.	.	-9	0	.
Cc1ccc(C2=NN=C(NC(=O)CSc3nnc4c5ccccc5n(C)c4n3)SC2)cc1	-8%	34%	-72*	?	5%
Cc1[nH]c2ccccc2c1CCNC(=O)c1ccc2c(c1[N+](=O)[O-])C(=O)c1ccccc1C2=O	-7%	?	-73*	11	-5%
CCOc1ccc(N=Nc2ccc(O)c3ncccc23)cc1	-1%	-1%	-13	?	15%
Oc1ccccc1/C=N/Nc1nn[nH]n1	-5%	10%	-91*	.	-2%
O=S(=O)(c1ccc2c(c1)OCO2)N1CCN(c2nnnn2-c2ccccc2)CC1	.	10%	3	5	5µM*
O=C(CN1CCN(S(=O)(=O)c2ccc(F)cc2)CC1)Nc1ccc(F)cc1F	8%	-2%	10	.	35µM*
